Test results from the supplement of paper PMC8253809.

Experiments:
Experiment in all cases: growth inhibition (% activity, log2 RLU normalised to DMSO / staurosporine); higher = more growth inhibition
Conditions in all cases: 33 µM
DIPGX29 = tested on: DIPGX29 (H3.3 K27M diffuse intrinsic pontine glioma line)
Procedure, shortened: (§1)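 For each approved drug, the growth-inhibition value is the replicate median of per-plate normalised CellTiter-Glo data. Luminescence was log2-transformed and expressed as % activity between solvent and positive control wells. Drugs were applied in triplicate at a single final concentration of about 33 μM for 7 days at 37 °C, 5% CO2 to pHGG cell lines and H9-derived neural stem cells.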

DIPGX37 = tested on: DIPGX37 (H3.3 K27M diffuse intrinsic pontine glioma line)
Procedure, shortened: as §1

DIPGX7 = tested on: DIPGX7 (H3.3 K27M diffuse intrinsic pontine glioma line)
Procedure, shortened: as §1

DIPGX9 = tested on: DIPGX9 (diffuse intrinsic pontine glioma line)
Procedure, shortened: as §1

HGGX39 = tested on: HGGX39 (paediatric high-grade glioma line)
Procedure, shortened: as §1

HGGX6 = tested on: HGGX6 (H3.3 G34R paediatric high-grade glioma line)
Procedure, shortened: as §1

HNSC = tested on: HNSC
Procedure, shortened: as §1

SUDIPGIV = tested on: SUDIPGIV (diffuse intrinsic pontine glioma line)
Procedure, shortened: as §1

SUDIPGVI = tested on: SUDIPGVI (diffuse intrinsic pontine glioma line)
Procedure, shortened: as §1

SUDIPGXIII = tested on: SUDIPGXIII (diffuse intrinsic pontine glioma line)
Procedure, shortened: as §1

| SMILES | growth inhibition (DIPGX29) [%] | growth inhibition (DIPGX37) [%] | growth inhibition (DIPGX7) [%] | growth inhibition (DIPGX9) [%] | growth inhibition (HGGX39) [%] | growth inhibition (HGGX6) [%] | growth inhibition (HNSC) [%] | growth inhibition (SUDIPGIV) [%] | growth inhibition (SUDIPGVI) [%] | growth inhibition (SUDIPGXIII) [%] |
| --- | --- | --- | --- | --- | --- | --- | --- | --- | --- | --- |
| CCOC(=O)[C@H](CCc1ccccc1)N[C@H]1CS[C@H](c2cccs2)CN(CC(=O)O)C1=O | -2.15 | 0.457 | 0.303 | -0.286 | 0.0238 | 0.0397 | 1.94 | -0.624 | -2.82 | 0.0387 |
| CO[C@H]1/C=C/O[C@@]2(C)Oc3c(C)c(O)c4c(O)c(c5c(nc6cc(C)ccn65)c4c3C2=O)NC(=O)/C(C)=C\C=C\[C@H](C)[C@H](O)[C@@H](C)[C@@H](O)[C@@H](C)[C@H](OC(C)=O)[C@@H]1C | -0.23 | 1.09 | 0.284 | 1.81 | 1.27 | 1.5 | 0.942 | -1.07 | 1.39 | -1.05 |
| COC(=O)C1=C(C)NC(C)=C(C(=O)OC2CCCN(Cc3ccccc3)C2)C1c1cccc([N+](=O)[O-])c1 (stereo not given) | 3.05 | 0.403 | 2.15 | 3.22 | 6.94 | -0.555 | 33.4 | 3.22 | -1.31 | 2.1 |
| Nc1nc(=O)c2c([nH]1)NC[C@H](CNc1ccc(C(=O)N[C@@H](CCC(=O)O)C(=O)O)cc1)N2C=O | 1.44 | 1.17 | 2.14 | 0.677 | 1.92 | 0.872 | 35.4 | 2.82 | -2.53 | 0.25 |
| C[N+](C)(CCOc1ccccc1)Cc1ccccc1.O=C([O-])c1cc2ccccc2cc1O | -1.73 | 0.336 | -2.4 | -0.621 | -1.29 | -2.23 | -1.38 | 2.44 | 1.1 | -1.56 |
| CCOC(=O)[C@H](CCc1ccccc1)N[C@@H](C)C(=O)N1CCC[C@H]1C(=O)O | 1.73 | -8.18 | 0.205 | 0.307 | 0.569 | -0.623 | 1.11 | -1.94 | -1.02 | -3.41 |
| OCCOCCN1CCN(C(c2ccccc2)c2ccc(Cl)cc2)CC1 (stereo not given) | 3.87 | 0.602 | 4.59 | 0.403 | 2.86 | 3.73 | 4.05 | 1.02 | -1.15 | 1.1 |
| CN(C)CCc1c[nH]c2ccc(C[C@H]3COC(=O)N3)cc12 | -3.13 | -2.1 | 0.0297 | -2.64 | -3.04 | -3.73 | -3.71 | -3.68 | -7.46 | -1.12 |
| C[C@@H](O[C@H]1OCCN(Cc2nn(P(=O)(O)O)c(=O)[nH]2)[C@H]1c1ccc(F)cc1)c1cc(C(F)(F)F)cc(C(F)(F)F)c1 | 6.53 | 2.67 | 3.46 | 4.01 | 11.6 | 5.75 | 4.2 | 16.2 | 3.61 | 11.4 |
| CNC(=C[N+](=O)[O-])NCCSCc1csc(CN(C)C)n1 | -0.765 | -2.32 | -0.581 | 0.0593 | 0.382 | 0.506 | -0.992 | -0.124 | 0.207 | 0.421 |
| Cc1noc(NS(=O)(=O)c2ccc(N)cc2)c1C | -0.149 | -0.401 | -0.198 | -0.0916 | 2.16 | -1.61 | 29.4 | -0.587 | -0.478 | -3.55 |
| CNCCC(Oc1ccc(C(F)(F)F)cc1)c1ccccc1 (stereo not given) | 8.11 | 2.62 | 1.4 | 0.851 | 2.21 | 0.48 | 1.75 | 1.62 | 0.57 | 2.42 |
| N[C@@H](Cc1ccc(O)c(O)c1)C(=O)O | -0.663 | 0.423 | -0.313 | 0.542 | 2.68 | 1.4 | 0.395 | -0.394 | -1.98 | -0.139 |
| CN1CCC(=C2c3ccccc3C=Cc3ccccc32)CC1 | 1.58 | -0.405 | -0.277 | 2.34 | 7.18 | -0.0199 | 1.09 | 3.58 | 1.48 | 1.93 |
| N=C(N=C(N)N)N1CCOCC1 | 0.894 | 3.09 | 0.853 | 1.87 | 2.32 | 0.804 | 0.723 | -0.801 | 2.92 | -0.103 |
| OCC(O)CN1CCN(c2ccccc2)CC1 (stereo not given) | -2.77 | -0.131 | -2.09 | -1.86 | -1.17 | -1.7 | -3.11 | -1.45 | -3.65 | -0.744 |
| CCN(CC)CCNC(=O)c1c(C)[nH]c(/C=C2\C(=O)Nc3ccc(F)cc32)c1C | 25.8 | 6.19 | 11.1 | 7.94 | 7.9 | 20.3 | 71.3 | -3.41 | 3.36 | -4.08 |
| CCc1cccc2c3c([nH]c12)C(CC)(CC(=O)O)OCC3 (stereo not given) | 1.41 | 0.479 | 3.29 | 0.48 | 2.3 | 0.44 | 2.88 | -3.78 | 1.87 | 1.77 |
| CC(C)OC(=O)C(C(=O)OC(C)C)=C1SC=CS1 | 12.7 | 6.67 | 26.1 | 4.32 | 8.43 | 13.3 | 43.7 | 16.3 | -3.26 | 2.97 |

| SMILES | growth inhibition (DIPGX29) [%] | growth inhibition (DIPGX37) [%] | growth inhibition (DIPGX7) [%] | growth inhibition (DIPGX9) [%] | growth inhibition (HGGX39) [%] | growth inhibition (HGGX6) [%] | growth inhibition (HNSC) [%] | growth inhibition (SUDIPGIV) [%] | growth inhibition (SUDIPGVI) [%] | growth inhibition (SUDIPGXIII) [%] |
| --- | --- | --- | --- | --- | --- | --- | --- | --- | --- | --- |
| O=C1O[C@H]([C@@H](O)CO)C(O)=C1O | -0.099 | 2.39 | 0.0255 | -1.21 | 1.99 | -2.25 | 2.06 | 0.144 | -0.209 | -0.259 |
| CCOC(=O)c1c(C)n(C)c2ccc(O)cc12 | 0.475 | 0.373 | 0.137 | -1.16 | 1.77 | 1.27 | -0.219 | 0.902 | -0.0936 | -1.54 |
| CCC[C@H](NC(=O)[C@@H]1[C@H]2CCC[C@H]2CN1C(=O)[C@@H](NC(=O)[C@@H](NC(=O)c1cnccn1)C1CCCCC1)C(C)(C)C)C(=O)C(=O)NC1CC1 | 0.654 | 1.66 | 1.2 | 1.41 | 1.74 | 2.24 | 3.02 | 0.139 | 1.78 | -0.0315 |
| COCCCC/C(=N\OCCN)c1ccc(C(F)(F)F)cc1 | 1.49 | 4.31 | 1.46 | 3.17 | 4.47 | -0.782 | -3.83 | 2.23 | 0.798 | 2.91 |
| O=C1CCC(N2C(=O)c3ccccc3C2=O)C(=O)N1 (stereo not given) | -2.65 | -1.06 | -0.846 | -1.66 | -0.665 | -1.64 | -7.47 | -2.51 | -2.2 | -0.0477 |
| O=C(O)CCCN1CCC(O[C@@H](c2ccc(Cl)cc2)c2ccccn2)CC1 | -0.326 | 0.504 | -0.839 | -1.86 | 0.636 | -0.646 | -1.58 | -0.161 | 0.268 | 0.355 |
| C=C[C@]1(C)C[C@@H](OC(=O)CSC(C)(C)CNC(=O)[C@H](N)C(C)C)[C@]2(C)[C@H](C)CC[C@]3(CCC(=O)[C@H]32)[C@@H](C)[C@@H]1O | 2.79 | 0.213 | 4.74 | 1.8 | 20.9 | 4.36 | 15.7 | 29.9 | 1.61 | 46.4 |
| O=C(O)COCCN1CCN(C(c2ccccc2)c2ccc(Cl)cc2)CC1 (stereo not given) | 1.96 | 2.21 | 3.97 | 2.72 | 4.64 | 3.15 | 3.36 | -0.252 | 2.48 | 0.283 |
| CCc1cc2c(cc1CC)CC(NC[C@H](O)c1ccc(O)c3[nH]c(=O)ccc13)C2 | -0.957 | -0.915 | 0.341 | -1.43 | 0.343 | -1.65 | 23.5 | 1.53 | -4.28 | 0.665 |
| O=C(O)c1ccc(NC(=O)[C@H](Cc2ccc(O)cc2)NC(=O)c2ccccc2)cc1 | -3.5 | -1.5 | -2.53 | -1.13 | -2.55 | -0.845 | -2.41 | -2.35 | 0.761 | -0.558 |
| CC(/C=C1\SC(=S)N(CC(=O)O)C1=O)=C\c1ccccc1 | -1.36 | -1.28 | -1.21 | 0.579 | -0.83 | -0.392 | -2.25 | -1.67 | -1.06 | 1.76 |
| COc1cnc(NS(=O)(=O)c2ccc(N)cc2)nc1 | -0.629 | 0.775 | -0.856 | 0.181 | -0.248 | 0.442 | 0.00282 | -1.59 | 0.403 | 1.01 |
| CO/N=C(\C(=O)N[C@@H]1C(=O)N2C(C(=O)O)=C(CSC(=O)c3ccco3)CS[C@H]12)c1csc(N)n1 | -1.65 | 1.16 | -1.04 | -0.83 | 0.968 | -1.16 | -1.6 | 1.14 | -0.598 | 0.953 |
| Clc1ccccc1CN1CCc2sccc2C1 | 1.5 | 3.08 | 2.39 | 2.4 | 4.15 | 0.755 | 1.29 | 0.722 | 3.23 | 1.33 |
| O=C(c1ccccc1)c1ccc2n1CCC2C(=O)O (stereo not given) | 1.07 | -0.408 | 0.977 | -1.13 | -0.11 | 1.54 | -1.61 | -5.47 | 0.251 | 0.0715 |
| CN1CCC(=C2c3ccccc3CC(=O)c3sccc32)CC1 | -0.432 | 0.985 | -0.625 | 0.0911 | 0.272 | 2.44 | 1.53 | -1.24 | 0.438 | 0.861 |
| O=C(Nc1ccccc1)OCC(CN1CCCCC1)OC(=O)Nc1ccccc1 (stereo not given) | -1.04 | -3.49 | -0.617 | -1.45 | -2.3 | -1.35 | 9.66 | -3.64 | -7.72 | 1.16 |
| N#Cc1c(N(CC(=O)O)CC(=O)O)sc(C(=O)O)c1CC(=O)O | -0.0468 | -1.11 | -0.504 | 1.29 | 1.34 | -1.45 | 27.7 | 1.52 | 0.043 | -2.77 |
